Bioassay records as filed in PubChem.
Most compounds without a hit are left out; they make up all but 3.5% or so of the library.
GPR151 ag = activates the human receptor GPR151; activation, % at 11.2 µM; 1% of 650,000 active; AID 1508602; PathHunter beta-arrestin GPR151 cells, luminescence; Q8TDV0; in the data active = activation above about 4.9%;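 also: 0% = median of compound wells and 100% = cells with positive control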
MITF primary = blocks human microphthalmia-associated transcription factor | 0.91% of 650,000 active | inhibition, % at 2.6 µM | O75030 | AlphaScreen MITF homodimerization, bead proximity signal; in the data active = inhibition above about 50%;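 also: 0% = vehicle wells with protein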
Target sequence (O75030 whole entry, looked up): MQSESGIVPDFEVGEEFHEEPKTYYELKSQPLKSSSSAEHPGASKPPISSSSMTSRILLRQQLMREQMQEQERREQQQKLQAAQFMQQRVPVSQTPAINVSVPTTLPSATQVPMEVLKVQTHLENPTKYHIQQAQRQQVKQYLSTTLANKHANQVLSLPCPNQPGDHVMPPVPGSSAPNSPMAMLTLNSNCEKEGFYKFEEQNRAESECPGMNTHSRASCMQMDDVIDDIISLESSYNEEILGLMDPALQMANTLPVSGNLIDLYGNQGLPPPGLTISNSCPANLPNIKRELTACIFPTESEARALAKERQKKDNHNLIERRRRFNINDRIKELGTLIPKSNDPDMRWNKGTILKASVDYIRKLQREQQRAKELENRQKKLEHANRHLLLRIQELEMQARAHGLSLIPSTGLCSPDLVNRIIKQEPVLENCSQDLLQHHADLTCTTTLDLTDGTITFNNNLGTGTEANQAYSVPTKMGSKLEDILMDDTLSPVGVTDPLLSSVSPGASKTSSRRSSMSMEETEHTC
TEAD-YAP block = TEAD-YAP interaction inhibition. inhibition, % at 9.12 µM. 1.4% of 640,000 active. HEK-TIYL cells, TEAD-Gal4/YAP UAS-luciferase luminescence; in the data active = inhibition above about 32%;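 also: 0% = median of test compound wells and 100% = reference inhibitor wells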
FBW7 activator = human FBW7 E3 ligase activation, primary screen; AID 1259310; AlphaScreen FBW7–phospho-cyclin E peptide binding, activator screen; 0.13% of 650,000 active; normalized activity (activation), % at 26.1 µM; Q969H0; in the data active = normalized activity above about 1.9%;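 also: purified mutant Fbw7 with reduced substrate affinity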
The depositor's hits bear a star.

SMILES	GPR151 ag	MITF primary	TEAD-YAP block	FBW7 activator
CCOC(=O)c1c(-c2ccc(OC)cc2)csc1NC(=O)CCCC(=O)O	0	-5	7	0
COc1cccc2c(=O)n(CC(=O)Nc3ccc(OC(F)(F)F)cc3)ccc12	0	12	3	0
COc1cc(/C=N/c2sc3c(c2C#N)CCC3)ccc1OCC(=O)O	0	3	12	0
CC(O)C12c3ccccc3C(c3ccccc31)C1C(=O)N(c3ccccc3F)C(=O)C12 (configuration not stated)	-1	4	9	2.2*
O=C(Nc1nc(-c2ccccn2)cs1)c1cccc(Oc2ccccc2)c1	2	-2	37*	0
Cc1ccc(-c2nc(-c3ccccn3)no2)cc1	-11	4	95*	0
CCCc1oc2ccc(NS(=O)(=O)c3ccc(Br)cc3)cc2c1C(=O)OCC	0	-12	42*	0
O=C(Cn1cnc2ccccc21)NCc1cccc(Oc2ccc(F)cc2)c1	1	7	62*	0
O=C(Nc1nnc(COc2ccc(C3CCCCC3)cc2)s1)C12CC3CC(CC(C3)C1)C2	-1	26	-10	1.9*
CC(C)OCc1cc(CN2CCCCC2)c(O)c2ncccc12	-1	104*	86*	-1
CCOC(=O)c1c(N)sc(C(=O)Nc2ccc(OC)cc2)c1C	-6	-2	42*	0
COc1ccc(-c2csc(/C(C#N)=C/Nc3ccc(S(N)(=O)=O)cc3)n2)cc1OC	0	-1	7	0
CC[C@H](C)[C@@H]1NC(=O)[C@H]2CN(C(=O)Oc3ccc(Cl)cc3)CCN2C1=O	3	-4	-2	0
Clc1ccccc1CCNc1ncnc2ccccc12	0	11	35*	0
O=C(N/N=C/c1c[nH]c2ccccc12)/C(=C/c1ccccc1O)NC(=O)c1ccccc1	-8	20	86*	0
CSc1ccc(-c2ccc(-n3ccnc3)cc2)nn1	-8	-37	52*	0
Cc1nn(C)c(C)c1-c1nc(Nc2ccccc2)c2ncn(-c3ccsc3)c2n1	2	11	-35	0
O=C(c1cccc(F)c1)N1CCN(Cc2cccc(Oc3ccccc3)c2)CC1	2	38	-16	0
Cc1ccnc(NC(c2ccc(Cl)cc2)c2ccc3cccnc3c2O)c1 (configuration not stated)	1	13	84*	-1
COc1ccc(NC(=S)c2ccccn2)cc1	-11	2	60*	0
Cc1nc(SCc2ccccc2)n[nH]1	1	-3	3	0
Cn1c(=O)n(CCOc2ccc3ccccc3c2)c2ccccc21	0	-2	-71	0
CCCOC(=O)c1ccc(NC(=O)c2ccc(Cl)cc2Cl)cc1	2	-8	-15	0
Cc1ccccc1OCC(=O)Nc1ccc(Cl)cc1	-1	10	-42	0
COC1C(C2COC3(CCCCC3)O2)OC2OC3(CCCCC3)OC21 (configuration not stated)	1	11	4	0
SMILES	GPR151 ag	MITF primary	TEAD-YAP block	FBW7 activator
COc1ccc(Nc2cc(-c3cncc(-c4ccccc4)c3)nc(C)n2)cc1	0	-1	50*	0
COc1ccc(C2C=C(c3ccc(Cl)cc3)Nc3nnnn32)cc1OC (configuration not stated)	-1	9	1	0
Oc1c(C(c2ccc(C(F)(F)F)cc2)N2CCCCC2)ccc2cccnc12 (configuration not stated)	-1	9	83*	0
COc1ccccc1NC(=O)c1c(NC(=O)CCC(=O)O)sc2c1CCC(C(C)(C)C)C2 (configuration not stated)	1	-11	-4	0
Cc1ccc(-c2nc(-c3ccccn3)no2)cc1[N+](=O)[O-]	-7	-2	55*	0
FC(F)(F)c1cccc(CNc2nc(Nc3nccc4ccccc34)nc3c2ncn3-c2ccsc2)c1	1	-3	32*	0
O=C(CSc1ccsc1[N+](=O)[O-])N1CCN(c2ncccn2)CC1	0	-2	-10	0
c1cn(CCCNc2cc(-c3ccc(OC4CCCCO4)cc3)ncn2)cn1 (configuration not stated)	-1	20	50*	0
CCn1cc(C(=O)N2CCN(Cc3nc(-c4ccc(F)cc4)cs3)CC2)c(=O)c2ccc(C)nc21	-1	10	61*	0
C1=Nc2ccccc2SC(c2cccnc2)=C1	-11	-4	86*	0
N#Cc1ccccc1NC(=O)COC(=O)CSc1nnc(-c2ccc3c(c2)OCO3)o1	-2	-1	38*	0
CNc1nc(Nc2ccc(OC)cc2)c2nccnc2n1	-1	17	5	2.9*
CC(=O)Nc1cccc(-c2cnc3c(NCCc4cccnc4)nccn23)c1	-2	13	65*	0
Cc1cc(NCc2cccc(C(F)(F)F)c2)nc(Nc2ccc(N3CCOCC3)cc2)n1	0	9	47*	0
Cc1nc(C)c(-c2csc(Nc3ccc(F)cc3)n2)s1	-1	8	-43	0
CC(C)(C)NC(=O)CN1C(=O)COc2ccccc21	-1	17	6	1
O=C(c1cc(-c2ccc(O)cc2)on1)N1CCCCCC1	-1	6	50*	0
Cc1ccc2cc(-c3nc4ccccc4[nH]3)c(=O)oc2c1	-3	21	-19	2.4*
COc1ccc(S(=O)(=O)Oc2ccccc2NC(C)=O)c2ccccc12	0	2	55*	0
Fc1cccc(F)c1-c1noc(/C=C/c2ccccc2Cl)n1	0	-14	-3	0
COc1ccc(Nc2ccnc3c(-c4ccc(O)cc4)cnn23)cn1	-2	-15	91*	0
Cc1cc(C)c(NC(=O)c2ccccc2C(=O)O)c(Cl)c1	-1	2	0	0
c1cn(-c2ccc(Nc3nc(Nc4ccc5c(c4)OCO5)c4ncn(-c5ccsc5)c4n3)cc2)cn1	-1	13	53*	0
OCC1CCCN1c1nc(NCc2cccnc2)c2ncn(-c3ccsc3)c2n1 (configuration not stated)	0	-6	54*	0
COc1ccc(/C=C(\C#N)c2ccccn2)cc1OC	-3	-3	-46	0
Cc1cc2c(cc1C)NC(c1ccc(Br)cc1)C1=C(CC(C)(C)CC1=O)N2 (configuration not stated)	-1	19	14	0
COc1ccc(-c2cc(=O)c3ccc(O)cc3o2)cc1	-3	-1	56*	0
O=C(CSc1nnnn1C1CCCCC1)NCCOc1ccccc1	3	1	7	0
CC(c1ccco1)N(C)Cc1ccc(C(N)=O)c(=O)[nH]1 (configuration not stated)	0	-2	3	0
COc1ccc(-n2nnnc2SCC(=O)Nc2ccc(NC(C)=O)cc2)cc1OC	2	-1	7	0
